Source: PubChem BioAssay (Tox21)
Records with an inconclusive call do not appear. The source made the active and inactive calls. Unless noted, calls follow the shape of the dose curve; as a rule, active = well fitted curve in the direction sought with a large enough effect in the repeat runs; inconclusive = weak or mixed curves; inactive = no such curve, though single readings can be large; an effect the other way counts as inactive or inconclusive.

Experiments:
[1] = target: Progesterone receptor (Homo sapiens) (UniProt P06401); experiment: qHTS assay to identify small molecule agonists of the progesterone receptor (PR) signaling pathway (AID 1346784; calls by dose curve; also: nearly all actives have a fitted effect of over 30% in size)
How it was run: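 HEK 293T PR-UAS-bla reporter cells, 2% charcoal-stripped FBS; 6 hr settle at 37C/5% CO2, compound (DMSO) 16 hr, LiveBLAzer B/G FRET substrate 2 hr RT, fluorescence intensity read.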

[2] = qHTS assay to identify small molecule antagonists of the progesterone receptor (PR) signaling pathway - cell viability counter screen (AID 1346798); also: series mostly up to about 92 µM; nearly all actives have a fitted effect of over 50% in size
How it was run: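 Luminescence readout (CellTiter-Glo, 30 min, RT) of viability in PR-UAS-bla HEK293T cells exposed to compound and R5020 agonist for 16 hr at 37C, 5% CO2; run in the same wells as the beta-lactamase reporter read.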

[3] = qHTS assay to identify small molecule agonists of the progesterone receptor (PR) signaling pathway - cell viability counter screen (AID 1346799; calls by dose curve; also: nearly all actives have a fitted effect of over 45% in size)
How it was run: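 HEK293T PR-UAS-bla, 3,000 cells/well, 2% charcoal-stripped FBS; 6 h settle, compound 16 h at 37C/5% CO2; LiveBLAzer 2 h RT, then CellTiter-Glo 30 min RT, luminescence read.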

[4] = qHTS assay to identify small molecule antagonists of the TGF-beta/Smad signaling pathway - cell viability counter screen (AID 1346824); also: nearly all actives have a fitted effect of over 50% in size
How it was run: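 Cytotoxicity counter-screen run in the same wells as the beta-lactamase Smad reporter read: CellTiter-Glo luminescence after 30 min at room temperature. HEK 293T SBE-bla cells had 5 hr compound exposure at 37 C with TGF-beta1 (0.25 ng/mL stock).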

[5] = qHTS assay to identify small molecule agonists of the TGF-beta/Smad signaling pathway - cell viability counter screen (AID 1346829); also: top concentration of the series differs between compounds; nearly all actives have a fitted effect of over 45% in size
How it was run: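 Compound-treated SBE-bla HEK 293T cells (5 hr, 37 C) were assessed for viability with CellTiter-Glo in parallel with the reporter read.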

[6] = qHTS assay to identify small molecule agonists of the TGF-beta/Smad signaling pathway (AID 1346859; active = well fitted activation curve with a large enough effect in the signal ratio in the repeat runs, not every such curve was filed as active; the % refers to the signal ratio; also: series mostly up to about 77 µM)
How it was run: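 Read-out: fluorescence at 460 and 530 nm (405 nm excitation) after a 2 hr room-temperature incubation with beta-lactamase FRET substrate. SBE-bla HEK 293T cells had been treated with test compounds for 5 hr at 37 C.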

[7] = target: Thyrotropin-releasing hormone receptor (Homo sapiens) (UniProt P34981); experiment: qHTS assay to identify small molecule antagonists of the thyrotropin-releasing hormone receptor (TRHR) signaling pathway (AID 1346877; active = well fitted inhibition curve with a large enough effect in the repeat runs, not every such curve was filed as active; also: series mostly up to about 51 µM)
How it was run: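 In this cell-based calcium flux format, HEK293 cells expressing TRHR received test compound for 5 min before the agonist TRH (1 nM final). Dye loading lasted 2 h at 37 °C.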

[8] = target: Thyrotropin-releasing hormone receptor (Homo sapiens) (UniProt P34981); experiment: qHTS assay to identify small molecule agonists of the thyrotropin-releasing hormone receptor (TRHR) signaling pathway (AID 1346891; calls by dose curve; also: series mostly up to about 58 µM)
How it was run: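 HEK293/TRHR cells, 1500 per well, 18 h 37 °C; Ca dye 2 h 37 °C; pin-tool compound addition (agonist mode); kinetic fluorescence 3 min, 1 s reads; 15 concentrations, triplicate.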

[9] = Human pregnane X receptor (PXR) small molecule agonists, qHTS cell viability counter screen (AID 1346977); also: nearly all actives have a fitted effect of over 50% in size
How it was run: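 Fluorescence read-out (CellTiter-Fluor) of viability in PXR-Luc HepG2 cells, multiplexed with the luciferase agonist read. Compounds in DMSO added after 5hr plating; 24hr total exposure at 37C, 5% CO2.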

[10] = Caspase-3/7 induction in HepG2 cells by small molecules, qHTS assay (AID 1346978); also: nearly all actives have a fitted effect of over 15% in size
How it was run: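 Caspase-3/7 induction was measured by Caspase-Glo 3/7 luminescence (30 min, room temperature) after a 17 hr compound exposure of wild-type HepG2 cells seeded at 2,000 per well and pre-incubated 5 hr.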

[11] = Caspase-3/7 induction in CHO-K1 cells by small molecules, qHTS cell viability counter screen (AID 1346979); also: nearly all actives have a fitted effect of over 35% in size
How it was run: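 CHO-K1 wt, 1,500 cells/well; 5hr pre-incubation 37C/5% CO2; compound pin transfer (DMSO); 16hr exposure; CellTiter-Fluor added, 1hr, fluorescence read.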

[12] = Caspase-3/7 induction in CHO-K1 cells by small molecules, qHTS assay (AID 1346980); also: nearly all actives have a fitted effect of over 15% in size
How it was run: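 Luminescent Caspase-Glo 3/7 read (30min, room temperature) quantified apoptosis induction. Cells were wild-type CHO-K1, treated with compound for 17hr at 37 C and 5% CO2.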

[13] = Caspase-3/7 induction in HepG2 cells by small molecules, qHTS cell viability counter screen (AID 1346981); also: series mostly up to about 92 µM; nearly all actives have a fitted effect of over 30% in size
How it was run: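 Counter screen for cytotoxicity: HepG2 exposed 16 hr to compounds, then CellTiter-Fluor viability signal (fluorescence, 1 hr reagent incubation).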

[14] = target: Nuclear receptor subfamily 1 group I member 2 (Homo sapiens) (UniProt O75469); experiment: Human pregnane X receptor (PXR) small molecule agonists, qHTS assay (AID 1346982); also: nearly all actives have a fitted effect of over 35% in size
How it was run: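 Luminescence (ONE-Glo, 30 min RT) after 24 hr compound exposure of PXR-Luc HepG2 cells; cells rested 5 hr post-plating in 5% charcoal-stripped FBS medium.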

[15] = target: Nuclear receptor subfamily 1 group I member 2 (Rattus norvegicus) (UniProt Q9R1A7); experiment: Rat pregnane X receptor (rPXR) activation by small molecules, qHTS assay (AID 1346983); settings: rPXR luciferase reporter cells, One-Glo luminescence, 24 h; max activation: hits give high values; also: nearly all actives have a fitted effect of over 20% in size
How it was run: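 Luminescent readout (One-Glo luciferase, 30 min room temperature) followed 24 hr compound treatment at 37 C of rPXR cells plated 2,000 per well and preincubated 5hr; qHTS format with compounds delivered in DMSO.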

[16] = target: Nuclear receptor subfamily 1 group I member 2 (Homo sapiens) (UniProt O75469); experiment: CYP3A4 induction through human pregnane X receptor (PXR) by small molecules, qHTS assay (AID 1346984); also: nearly all actives have a fitted effect of over 40% in size
How it was run: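 DPX-2 reporter cells; 24h cpd, 37C; Luciferin-IPA 3uM final x3h; One-Glo 30 min RT; lumi read.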

[17] = target: Nuclear receptor subfamily 1 group I member 2 (Homo sapiens) (UniProt O75469); experiment: Human pregnane X receptor (PXR) activation by small molecules, qHTS assay (AID 1346985); also: nearly all actives have a fitted effect of over 40% in size
How it was run: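 DPX-2 cells (HepG2 co-transfected with a PXR response element and a CYP3A4-promoter luciferase construct) were seeded at 2,000 per well, rested 5 hr at 37C, then exposed to DMSO-dissolved compounds for 24 hr. Activation was read as luciferase luminescence.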

[18] = target: Cytochrome P450 2D6 (Homo sapiens) (UniProt P10635); experiment: Cytochrome P450 Family 2 Subfamily D Member 6 (CYP2D6) small molecule antagonists: luciferase reporter qHTS assay (AID 1671196); also: series mostly up to about 120 µM; nearly all actives have a fitted effect of over 50% in size
How it was run: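 Inhibition of CYP2D6 was gauged by loss of luminescence, since light produced tracks the luciferin generated from a proluciferin substrate. A 10 min room-temperature preincubation preceded 1 h NADPH-supported turnover.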

[19] = target: Progesterone receptor (Homo sapiens) (UniProt P06401); experiment: qHTS assay to identify small molecule antagonists of the progesterone receptor (PR) signaling pathway (AID 1346795; active = well fitted inhibition curve with a large enough effect in the signal ratio in the repeat runs, not every such curve was filed as active; the % refers to the signal ratio)
How it was run: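 Beta-lactamase reporter, HEK293T PR-UAS-bla line; 2% charcoal-stripped FBS; 6 hr pre-incubation, 37C/5% CO2. Compound + R5020 1 nM final, 16 hr. LiveBLAzer B/G FRET substrate, 2 hr RT; fluorescence intensity read.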
% is scaled to controls: 0 for no effect and ±100 for the full control effect.

Sequence of Nuclear receptor subfamily 1 group I member 2 (Homo sapiens) (O75469 whole entry, looked up): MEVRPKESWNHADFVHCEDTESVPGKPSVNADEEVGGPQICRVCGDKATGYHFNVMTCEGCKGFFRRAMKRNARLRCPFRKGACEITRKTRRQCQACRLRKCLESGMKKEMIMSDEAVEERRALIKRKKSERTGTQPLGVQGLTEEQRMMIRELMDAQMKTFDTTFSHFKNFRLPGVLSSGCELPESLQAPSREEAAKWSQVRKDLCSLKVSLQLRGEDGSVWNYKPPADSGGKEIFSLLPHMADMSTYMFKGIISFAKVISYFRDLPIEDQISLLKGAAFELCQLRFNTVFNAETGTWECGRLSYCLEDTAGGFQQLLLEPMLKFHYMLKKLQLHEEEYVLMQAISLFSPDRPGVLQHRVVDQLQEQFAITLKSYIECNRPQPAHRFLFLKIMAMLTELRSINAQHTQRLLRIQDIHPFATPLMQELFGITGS
Sequence of Cytochrome P450 2D6 (Homo sapiens) (P10635 whole entry, looked up): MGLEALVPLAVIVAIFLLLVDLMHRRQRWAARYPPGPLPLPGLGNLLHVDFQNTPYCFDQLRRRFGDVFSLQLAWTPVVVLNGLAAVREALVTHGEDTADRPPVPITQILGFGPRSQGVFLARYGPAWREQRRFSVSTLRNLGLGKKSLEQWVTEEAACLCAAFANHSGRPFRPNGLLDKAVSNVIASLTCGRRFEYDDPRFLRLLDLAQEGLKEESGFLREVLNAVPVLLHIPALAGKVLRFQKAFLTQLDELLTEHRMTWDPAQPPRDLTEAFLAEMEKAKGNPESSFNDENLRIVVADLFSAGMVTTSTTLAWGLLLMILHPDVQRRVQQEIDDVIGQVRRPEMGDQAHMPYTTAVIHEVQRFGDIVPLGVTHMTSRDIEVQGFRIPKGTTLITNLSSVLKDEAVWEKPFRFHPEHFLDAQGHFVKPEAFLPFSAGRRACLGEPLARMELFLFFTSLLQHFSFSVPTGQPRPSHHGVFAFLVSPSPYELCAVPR
Sequence of Progesterone receptor (Homo sapiens) (P06401 whole entry, looked up): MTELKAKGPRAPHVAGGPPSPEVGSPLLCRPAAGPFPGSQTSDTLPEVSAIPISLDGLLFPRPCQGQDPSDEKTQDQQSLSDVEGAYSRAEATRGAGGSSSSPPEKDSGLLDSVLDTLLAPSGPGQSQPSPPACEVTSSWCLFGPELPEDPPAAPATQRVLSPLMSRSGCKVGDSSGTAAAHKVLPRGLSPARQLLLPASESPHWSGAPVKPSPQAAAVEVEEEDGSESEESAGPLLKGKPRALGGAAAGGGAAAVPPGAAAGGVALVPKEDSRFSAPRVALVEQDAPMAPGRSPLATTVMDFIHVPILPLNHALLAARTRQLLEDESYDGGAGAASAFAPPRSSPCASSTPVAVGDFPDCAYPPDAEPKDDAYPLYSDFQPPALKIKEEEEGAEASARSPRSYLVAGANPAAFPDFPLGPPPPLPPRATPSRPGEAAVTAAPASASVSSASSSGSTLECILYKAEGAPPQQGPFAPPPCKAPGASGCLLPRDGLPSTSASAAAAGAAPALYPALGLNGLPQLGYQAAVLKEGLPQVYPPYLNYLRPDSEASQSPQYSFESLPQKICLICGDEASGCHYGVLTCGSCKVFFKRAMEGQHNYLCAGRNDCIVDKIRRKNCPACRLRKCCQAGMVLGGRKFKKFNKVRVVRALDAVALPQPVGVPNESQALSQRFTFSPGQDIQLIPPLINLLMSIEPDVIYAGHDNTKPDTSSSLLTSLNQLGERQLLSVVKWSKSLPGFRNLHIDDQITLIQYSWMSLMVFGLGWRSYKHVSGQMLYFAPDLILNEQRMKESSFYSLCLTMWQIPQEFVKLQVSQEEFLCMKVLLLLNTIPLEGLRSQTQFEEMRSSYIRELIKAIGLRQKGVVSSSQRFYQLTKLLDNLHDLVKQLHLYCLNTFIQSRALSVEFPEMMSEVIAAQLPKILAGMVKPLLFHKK
Sequence of Thyrotropin-releasing hormone receptor (Homo sapiens) (P34981 whole entry, looked up): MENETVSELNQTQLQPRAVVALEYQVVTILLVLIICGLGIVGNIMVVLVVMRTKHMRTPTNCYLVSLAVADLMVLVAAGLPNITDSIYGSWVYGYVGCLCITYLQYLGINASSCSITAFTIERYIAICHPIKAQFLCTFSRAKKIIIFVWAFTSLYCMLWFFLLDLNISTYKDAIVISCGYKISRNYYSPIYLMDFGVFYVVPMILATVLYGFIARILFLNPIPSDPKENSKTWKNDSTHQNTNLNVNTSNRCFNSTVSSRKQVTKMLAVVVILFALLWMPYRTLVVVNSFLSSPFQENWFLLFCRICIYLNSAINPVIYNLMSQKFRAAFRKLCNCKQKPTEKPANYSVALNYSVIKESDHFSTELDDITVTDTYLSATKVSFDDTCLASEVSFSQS
Sequence of Nuclear receptor subfamily 1 group I member 2 (Rattus norvegicus) (Q9R1A7 whole entry, looked up): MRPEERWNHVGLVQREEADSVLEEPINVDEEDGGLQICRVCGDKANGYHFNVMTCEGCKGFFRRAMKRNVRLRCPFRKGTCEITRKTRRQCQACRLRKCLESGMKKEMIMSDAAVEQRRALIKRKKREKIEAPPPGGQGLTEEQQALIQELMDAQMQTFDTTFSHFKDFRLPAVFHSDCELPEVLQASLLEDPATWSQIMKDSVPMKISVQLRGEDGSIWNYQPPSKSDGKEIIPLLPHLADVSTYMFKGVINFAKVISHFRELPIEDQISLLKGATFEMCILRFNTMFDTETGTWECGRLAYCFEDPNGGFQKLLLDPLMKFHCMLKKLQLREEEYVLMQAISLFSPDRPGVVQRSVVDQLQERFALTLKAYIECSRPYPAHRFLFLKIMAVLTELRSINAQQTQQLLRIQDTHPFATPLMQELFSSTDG

CCN[C@H]1CN(CCCOC)S(=O)(=O)c2sc(S(N)(=O)=O)cc21
inactive: Potency [1] | Potency [2] | Potency [3] | outcome [4] | outcome [5] | outcome [6] | outcome [7] | Potency [8] | Potency [9] | Potency [10] | Potency [11] | outcome [12] | Potency [13] | Potency [14] | max activation [15] -3.62% | Potency [16] | Potency [17] | Potency [18]

CC(C)CC(=O)OCc1ccccc1
inactive: Potency [1] | Potency [2] | Potency [3] | outcome [4] | outcome [5] | outcome [6] | outcome [7] | Potency [8] | Potency [10] | Potency [11] | outcome [12] | Potency [13] | Potency [18]

CC1=C(CC(=O)O)c2cc(F)ccc2/C1=C\c1ccc(S(C)(=O)=O)cc1
inactive: Potency [1] | Potency [2] | Potency [3] | outcome [4] | outcome [5] | outcome [7] | Potency [8] | Potency [9] | Potency [10] | outcome [12] | Potency [13] | Potency [14]

CCCCCCCCCCCCCCCCOP(=O)([O-])OCC[N+](C)(C)C
inactive: Potency [1] | Potency [19] | Potency [2] | outcome [4] | outcome [5] | outcome [6] | Potency [9] | Potency [10] | Potency [11] | outcome [12] | Potency [13] | Potency [14] | max activation [15] 0.239% | Potency [16] | Potency [17]

CC(C)(C)C1CCCCC1=O (configuration not stated)
inactive: Potency [1] | Potency [2] | Potency [3] | outcome [5] | outcome [6] | outcome [7] | Potency [8] | Potency [9] | Potency [10] | Potency [11] | outcome [12] | Potency [13] | Potency [14] | Potency [18]
